These results are taken from PubChem BioAssay.

One may read the inhibition as the change of the read-out against control, counted positive when it falls. In general, viability refers to a read-out of living cells in per cent, often relative to untreated cells.

Records with an inconclusive call do not appear. Activity calls are given as the source filed them. Rule as the data show it, unless noted: active = inhibition above about 30%; inactive = the rest.

Experiment [1] addresses Pantothenate synthetase (Mycobacterium tuberculosis (strain ATCC 25618 / H37Rv)) (UniProt P9WIL5). The experiment in a line: Recombinant Mtb pantothenate synthetase (PanC) inhibitors, coupled enzyme, confirmatory (AID 375; call rule not given here;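 also: 0% = full reaction with vehicle and 100% = no enzyme background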). The conditions noted are these: coupled enzyme assay; at 10 µM, stronger effect = higher value.
Experiment [2] in a line: SK-BR-3 cell growth inhibitors, pilot screen, 24 h, human (AID 572;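 active = viability at or below 10% of carrier control in both of two separate runs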;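 also: compound exposure lasted between 18 and 24 h rather than exactly 24 h; 100% = carrier-treated control wells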). The conditions noted are these: SK-BR-3 viability, CellTiter-Glo luminescence, at 10 µM, stronger effect = lower value. (Cellular ATP, detected with luciferase, serves as a proxy for viable cell number.)
The nature of experiment [3]: HUVEC growth inhibition – cell-based, human, primary screen (AID 575;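 active = viability at or below 30% in both replicate assays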;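 also: 100% = median of untreated cell wells with 0.1% DMSO on each plate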). To be noted: HUVEC proliferation, CellTiter-Glo luminescence, 72 h; at 10 µM; stronger effect = lower value.
Experiment [4] can be described thus: growth inhibitors of H69AR lung tumor, primary screen, human, duplicate replicates (AID 580;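 active = viability at or under a set limit in both replicates, limit being median viability minus 3 SD, cut at about 48% in these data, passing the limit was not always enough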;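 also: 100% = mean luminescence of untreated wells and 0% = no signal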). To be noted: H69AR lung tumor cells viability, ATP luminescence, 72 h; at 10 µM; stronger effect = lower value.
Experiment [5] in a line: reversal of MRP1-mediated doxorubicin resistance, pilot screen, H69AR cells, doxorubicin co-treatment (AID 601;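 active = viability loss from added drug above about 55%, and viability with drug at most 40%, in both replicates, limit read from the data, passing the limit was not always enough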). To be noted: CellTiter-Glo, 72 h, at 10 µM; for differential viability (reversal): stronger effect = higher value.
Experiment [6] in a line: 384-well plate pilot, post-Golgi transport modulator project, inhibition of yeast transport mutant growth (AID 636; in the data active = inhibition above about 31%). To be noted: absorbance 615 nm, about 18 h, stronger effect = higher value.
The nature of experiment [7]: growth suppression of yeast trafficking mutant, preliminary HTS, modulators of trafficking downstream of Golgi apparatus project, 1536-format plate, OD 615 nm (AID 637). The conditions noted are these: yeast transport mutant growth, absorbance 615 nm, 18 h; stronger effect = higher value.
Experiment [8] can be described thus: OD615 S. cerevisiae growth inhibition, permissive medium, pilot counter-assay, permissive growth control for S. cerevisiae lifespan shortening project (AID 705;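 active = growth inhibition above 25% in both replicates, a cutoff set 3 SD above the mean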). To be noted: OD615, 24 h, at 10 µM, stronger effect = higher value.
Experiment [9] in a line: Restrictive medium S. cerevisiae growth inhibition, OD615, pilot screen of yeast lifespan reduction project, restrictive growth control (AID 706;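 active = growth inhibition above a set limit, 3 SD over mean compound inhibition, in both replicates, cut at about 43% in these data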;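 also: modified DeaD lifespan yeast strain shifted to restrictive glucose medium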). To be noted: OD615, 48 h, at 10 µM, stronger effect = higher value.
Experiment [10] is described as follows: viability gain of MRP-1-high H69AR cells under doxorubicin, pilot screen, MRP-1 activator project, CellTiter-Glo, duplicate (AID 807;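 active = viability increase at or above a cutoff of the median across tested compounds plus 3 SD, cut at about 8.5% in these data, passing the limit was not always enough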;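 also: compound pretreatment 18-22 h then 72 h combined with doxorubicin; 0% = doxorubicin alone and 100% = vehicle without doxorubicin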). The conditions noted are these: H69AR viability with doxorubicin, CellTiter-Glo luminescence; at 10 µM; stronger effect = higher value.
Experiment [11] can be described thus: growth suppression of beta-catenin knockout HCT116, pilot screen, human colon tumor cells (AID 823;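 active = cell viability at or below a set limit in both duplicate runs, the limit being the all-compound median minus 4 SD, cut at about 23% in these data, passing the limit was not always enough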;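 also: 0% = wells killed by 20 µM Hyamine and 100% = untreated DMSO cell wells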). The conditions noted are these: CellTiter-Glo, 60 h, at 10 µM, stronger effect = lower value.
Experiment [12] in a line: growth suppression of PTEN-deleted HCT116, pilot screen, cell-based, HCT116 clonal line, CellTiter-Glo (AID 824;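 active = viability at or below 27.92% in each of two runs, the all-compound median minus 4 SD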;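 also: 0% = 20 µM Hyamine control and 100% = vehicle cell control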). The conditions noted are these: 60 h, at 10 µM, stronger effect = lower value.
A short description of experiment [13]: inhibitors of the yeast RAM network, pilot screen, dse1pr::URA3 reporter, 5-FOA selection (AID 869;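 active = inhibition over a set limit, the all-compound mean plus 3 SD, in both replicate runs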;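 also: 0% = DMSO wells with no growth and 100% = 10 µM 1-NA-PP1 with full growth; RAM network block rescues cells from 5-FOA so hits raise OD615 growth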). To be noted: S. cerevisiae dse1pr::URA3 5-FOA growth, OD615, 2 d, at 10 µM, stronger effect = higher value.
[14] abbreviates: H69AR cells + 2 uM doxorubicin, measured here: viability with 2 uM doxorubicin, stronger effect = lower value.
Setting [15] is: H69AR cells, compound alone cytotoxicity.

Chain of Pantothenate synthetase (Mycobacterium tuberculosis (strain ATCC 25618 / H37Rv)) (P9WIL5 whole entry, looked up): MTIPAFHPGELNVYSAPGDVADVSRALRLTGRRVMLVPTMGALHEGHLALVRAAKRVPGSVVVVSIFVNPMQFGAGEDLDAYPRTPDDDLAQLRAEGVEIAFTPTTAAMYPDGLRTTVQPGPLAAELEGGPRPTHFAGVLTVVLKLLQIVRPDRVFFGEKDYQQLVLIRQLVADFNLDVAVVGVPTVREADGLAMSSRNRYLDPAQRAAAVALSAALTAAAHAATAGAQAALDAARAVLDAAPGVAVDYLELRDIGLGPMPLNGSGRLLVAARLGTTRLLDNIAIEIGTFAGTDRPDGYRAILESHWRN

For the compound `O=C(Cn1ncc2c3ccccc3n(Cc3ccc(F)cc3)c2c1=O)N1CCC2(CC1)OCCO2`, the inhibition in experiment [1] was 7% (inactive); in [6], -5.41% (inactive); in experiment [7] it was -2.55% (inactive). The viability was 86% (inactive) in experiment [2]; 96% (inactive) in experiment [3]; 89.2% (inactive) in [4]; 98.4% in [5] (setting [14]); 89.2% in [5] (setting [15]). Also, the differential viability (reversal) in experiment [5] (H69AR cells + 2 uM doxorubicin) is -9.23% (inactive).
As to `O=C(C1CCCN(c2nnc(-n3cccc3)s2)C1)N1CCC2(CC1)OCCO2` (configuration not stated), the results for the inhibition in experiment [1], in experiment [6] and in experiment [7] were 0% (inactive), -7.33% (inactive) and -5.09% (inactive), respectively. The viability in [2] was 83% (inactive); in experiment [3], 109% (inactive); in experiment [4], 94.3% (inactive); in experiment [5] (setting [14]), 81.6%; in experiment [5] (setting [15]) it was 94.3%. For the same compound, the differential viability (reversal) in [5] (H69AR cells + 2 uM doxorubicin) was 12.8% (inactive).
In the case of `NCC1(CC(=O)O)CCCCC1`, the inhibition in experiment [1] is 3% (inactive); in experiment [6], -1.17% (inactive); in experiment [7], 2% (inactive). In addition, the viability in experiment [2] is 105% (inactive); in experiment [3], 101% (inactive); in experiment [4] it was 96.8% (inactive); in [5] (setting [14]), 88.9%; in [5] (setting [15]), 96.8%. The differential viability (reversal) in experiment [5] (H69AR cells + 2 uM doxorubicin) is 7.93% (inactive).
Turning to `CC[C@@H](CO)NC(=O)[C@@H]1C=C2c3cccc4c3c(cn4C)C[C@H]2N(C)C1`, the inhibition was 7% (inactive) in experiment [1], 1.17% (inactive) in experiment [6] and -2% (inactive) in [7]. Besides, the viability was 147% (inactive) in experiment [2]; 96.8% (inactive) in experiment [3]; 95.4% (inactive) in experiment [4]; 96.6% in experiment [5] (setting [14]); 95.4% in experiment [5] (setting [15]). The differential viability (reversal) in [5] (H69AR cells + 2 uM doxorubicin) was -1.17% (inactive).
As for `OC(CNC1CCCCC1)c1ccccc1` (configuration not stated), the inhibition was 7% (inactive) in experiment [1], -2.67% (inactive) in experiment [6] and -2.55% (inactive) in [7]. For the same compound, the viability in experiment [2] is 104% (inactive); in [3], 111% (inactive); in experiment [4], 98% (inactive); in experiment [5] (setting [14]) it was 85.7%; in experiment [5] (setting [15]), 98%. Further, in [5] (H69AR cells + 2 uM doxorubicin), the differential viability (reversal) was 12.3% (inactive).
As to `c1ccc2c(c1)[nH]c1cnccc12`, the inhibition in experiment [1] is 0% (inactive); in experiment [6] it was -0.78% (inactive); in experiment [7] it was 0.5% (inactive). The viability in experiment [2] was 100% (inactive); in experiment [3], 70.2% (inactive); in experiment [4], 83% (inactive); in [5] (setting [14]), 80.7%; in [5] (setting [15]) it was 83%. Also, the differential viability (reversal) in [5] (H69AR cells + 2 uM doxorubicin) is 2.26% (inactive).
On to `CCOC(=O)c1c(N)n(Cc2ccco2)c2nc3ccccc3nc12`, for which the growth inhibition in experiment [8] was -1.25% (inactive); in [9], 0.175% (inactive). The viability increase in [10] is -6.16% (inactive). The viability in [11] is 83.3% (inactive); in [12] it was 74% (inactive). The inhibition in [13] is 1.18% (inactive).
Consider `Cc1c2ccncc2c(C)c2c1[nH]c1ccccc12`, for which the inhibition in experiment [1] was 0% (inactive); in experiment [6] it was 1.56% (inactive); in [7] it was 3.33% (inactive). The figures for the viability in experiment [3], in experiment [5] (setting [14]) and in experiment [5] (setting [15]) were 1.5% (active), 0.98% and 1.16%, respectively. In addition, the differential viability (reversal) in experiment [5] (H69AR cells + 2 uM doxorubicin) was 0.18% (inactive).
Regarding `Cc1ccccc1-n1c(O)c(C=NCCN2CCOCC2)c(=O)[nH]c1=O`, the inhibition in experiment [1] was 2% (inactive); in experiment [6], -5.87% (inactive); in experiment [7], -8.41% (inactive). Besides, the viability is 97.6% (inactive) in experiment [3], 92.4% (inactive) in experiment [4], 95.5% in [5] (setting [14]) and 92.4% in experiment [5] (setting [15]). The differential viability (reversal) in experiment [5] (H69AR cells + 2 uM doxorubicin) was -3.12% (inactive).
On to `O=C(O)Cn1cc(C(=O)c2ccccc2)c2ccccc21`, for which the inhibition in [1] was 0% (inactive); in experiment [6], -7.07% (inactive); in experiment [7], -0.36% (inactive). For the same compound, the viability was 89% (inactive) in experiment [2]; 104% (inactive) in [3]; 94.7% (inactive) in experiment [4]; 96% in experiment [5] (setting [14]); 94.7% in [5] (setting [15]). The differential viability (reversal) in [5] (H69AR cells + 2 uM doxorubicin) is -1.34% (inactive).
As to `O=C1c2ccccc2C(=O)N1Cc1nc2ccccc2c(=O)n1-c1ccc(Br)cn1`, the growth inhibition in experiment [8] was -8.78% (inactive); in experiment [9] it was -3.02% (inactive). Moreover, in experiment [10], the viability increase is 0.3% (inactive). Moreover, the values for the viability in experiment [11] and in [12] were 98.4% (inactive) and 99.3% (inactive), respectively. Besides, the inhibition in experiment [13] was 1.44% (inactive).
Regarding `COc1ccc(CCn2c(O)c(C=NCCCN(C)C)c(=O)[nH]c2=O)cc1OC`, the inhibition in experiment [1] was 0% (inactive); in experiment [6] it was -4% (inactive); in experiment [7], -1.59% (inactive). Moreover, the viability in experiment [3] is 103% (inactive); in experiment [4], 98.1% (inactive); in [5] (setting [14]), 94.5%; in experiment [5] (setting [15]) it was 98.1%. Also, the differential viability (reversal) in experiment [5] (H69AR cells + 2 uM doxorubicin) was 3.64% (inactive).
For `Cc1cc(OCC(=O)O)c2c3c(c(=O)oc2c1)CCCC3`, the inhibition in experiment [1] was 1% (inactive); in [6] it was -4.16% (inactive); in experiment [7], 7.38% (inactive). The viability is 132% (inactive) in experiment [2]; 85.9% (inactive) in experiment [3]; 84.8% (inactive) in experiment [4]; 87.9% in experiment [5] (setting [14]); 84.8% in [5] (setting [15]). Also, the differential viability (reversal) in [5] (H69AR cells + 2 uM doxorubicin) is -3.02% (inactive).
For the compound `N=C(N)c1c(O)n(C2CCCCC2)c(=O)n(C2CCCCC2)c1=O`, the figures for the inhibition in [1], in experiment [6] and in experiment [7] were 0% (inactive), -9.32% (inactive) and 7.14% (inactive), respectively. Further, the viability was 2.35% (active) in experiment [3], 2.02% (active) in experiment [4], 1.86% in experiment [5] (setting [14]) and 2.02% in experiment [5] (setting [15]). Also, the differential viability (reversal) in experiment [5] (H69AR cells + 2 uM doxorubicin) was 0.155% (inactive).
As to `CCCCN1C(=O)NC(=O)C2(Cc3c(nc4c(C)cccn4c3=O)N3CCc4ccccc4C32)C1=O` (configuration not stated), the inhibition in [1] is 3% (inactive); in experiment [6] it was 3.56% (inactive); in experiment [7] it was 10.5% (inactive). For the same compound, the viability in experiment [2] was 111% (inactive); in [5] (setting [14]), 75.6%; in experiment [5] (setting [15]), 55.8%. Moreover, in experiment [5] (H69AR cells + 2 uM doxorubicin), the differential viability (reversal) is -19.7% (inactive).
